Compound activity deposited in PubChem BioAssay by Broad Institute.
INS-1E GSIS act – GLuc luminescence reporter in INS-1E cells, primary screen for activators of glucose-dependent secretion of insulin. INS-1E GLuc reporter insulin secretion, 2-3 h. activation, % at 16.6 µM. actives 0.61% (n = 370,000);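 active means lowest replicate activation of at least 40%, so every replicate reaches that level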
ERAP1 inh – human ERAP1 aminopeptidase inhibitors, primary screen, biochemical, single point, plate reader; recombinant ERAP1, Leu-AMC fluorescence, 60 min; inhibition, % at 10.7 µM; actives 0.15% (n = 340,000); AID 652197, 2013;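 active means mean replicate inhibition of at least 30%, or all replicates individually reaching that 30% level; inactive means mean below 30% and not every replicate reaching it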
PGC1a acetyl inh – inhibitors of PGC1a acetylation signal, primary screen, cell-based, U2OS, AlphaScreen, inhibitor mode; AlphaScreen anti-acetyl-lysine; with virally co-expressed GCN5 acetyltransferase; inhibition, % at 15.6 µM; actives 0.17% (n = 350,000);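 active means every replicate shows inhibition of at least 40%; inconclusive means mean inhibition at least 40% but some replicate below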
DENV2 CPE – inhibitors of DENV2 cytopathic effect, primary screen, cell-based, plate reader, single concentration | DENV2-infected cells, cytopathic effect rescue | CPE inhibition, % at 9.99 µM | actives 1.7% (n = 350,000) | AID 651640, 2012; in the data active means CPE inhibition above about 20%, passing the limit was not always enough; inconclusive means no clear call, values can overlap the other calls; tested in BHK-21 cells
Ecoli rRNA inh – reduced GFP signal of wild-type E. coli, primary screen, bacterial rRNA inhibitor project, GFP/RFP fluorescence, OD600, single point; E. coli WT GFP vs humanized-ribosome RFP mutants, 24 h; active compounds read low; DMSO median 0, no signal -100; GFP signal change (wild-type ribosome), % (concentration not given with the values); actives 1.6% (n = 350,000);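 active means significant combined selectivity score with lowered wild-type GFP, culture density cut under 30%, mutant RFP and density less affected; inactive means any of these conditions unmet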
CaV13 FRET inh – Primary screen for inhibitors of IQ motif and Ca2+-dependent inactivation inhibitor domain binding in CACNA1D, Förster resonance energy transfer in living cells, … | AID 743397 | actives 0.098% (n = 340,000) | inhibition, % at 12.3 µM | HEK cells, CFP/YFP FRET ICDI-IQ, plate reader, 10 min; percent FRET-ratio fall versus neutral wells;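 active means mean replicate inhibition of at least 30% and at least 1% of replicates passing that level; inconclusive means only one of the two criteria is met; inactive means neither criterion is met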
C2C12 COX5a inh – inhibitors of PGC-1a-driven COX5a expression, dose response, cell-based, C2C12 myotubes, RT-qPCR, cherry-picked samples. maximal activity, %. shares compounds with PGC1a acetyl inh. AID 743461, 2014. C2C12 myotubes PGC-1a adenovirus. 45 tested, under 10 active;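 active means fitted dose curve reaching 40% activity at or below the highest valid dose tested; inconclusive means flat fit between 30% and 70%, or an unusable fit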
AID743468 – change in PGC-1a target gene PDK4 expression, dose response, C2C12 myotubes, RT-qPCR, cherry-pick; shares compounds with PGC1a acetyl inh; PGC-1a adenovirus, PDK4 mRNA qPCR; PDK4 expression increase, % at 19.5 µM; 45 tested, under 10 active;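 active means fitted curve reaching a 40% PDK4 expression rise at or below the top valid tested dose; inconclusive means no clear call, values can overlap the other calls; inactive means the rest, including shifts the wrong way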
Hits are given with their value; - = inactive; ? = inconclusive; . = no result shown; ! = not active in a repeat. Hits are enriched below; roughly 3.2% of the tested compounds scored in any of these assays.

SMILES	INS-1E GSIS act	ERAP1 inh	PGC1a acetyl inh	DENV2 CPE	Ecoli rRNA inh	CaV13 FRET inh	C2C12 COX5a inh	AID743468
O=C(O)C[C@@H]1C=C[C@H](NC(=O)CCN2CCCCC2)[C@@H](CO)O1	-	-	-	-	-	.	.	.
Cc1ccccc1-n1nnnc1Sc1nnnn1-c1ccccc1	.	.	?	.	.	-	-	-
Cc1cc(C)cc(Oc2coc3cc(OC(=O)c4cccnc4)ccc3c2=O)c1	-	.	.	.	.	-	.	.
CO[C@H]1CN(C)C(=O)c2ccc(NS(=O)(=O)CC(F)(F)F)cc2OC[C@@H](C)N(CC2CCCCC2)C[C@H]1C	-	-	-	-	-	.	.	.
Cc1ccc(S(=O)(=O)N(C)C[C@@H]2Oc3cc(C#Cc4ccncc4)ccc3S(=O)(=O)N([C@H](C)CO)C[C@H]2C)cc1	-	-	?	-	-	.	-	-
Cc1ccc(S(=O)(=O)N(C)C[C@@H]2Oc3cc(C#Cc4ccncc4)ccc3S(=O)(=O)N([C@@H](C)CO)C[C@H]2C)cc1	.	-	60	-	.	.	-	-
COc1ccccc1-n1c(C)c(C(C)=O)c2cc(O)ccc21	-	-	-	-	-	-	.	.
CCN1CCN(Cc2ccc(NC(=O)c3ccc(C)c(NC(=O)c4c[nH]c5cc(C(F)(F)F)ccc5c4=O)c3)cc2C(F)(F)F)CC1	-	-	78!	-	-	?	-	-
CC(=O)Nc1ccc(NS(=O)(=O)c2cc([N+](=O)[O-])ccc2C)cc1	-	-	-	-	-	-	.	.
COC(=O)C[C@H]1C[C@H]2c3cc(NS(=O)(=O)c4ccccc4)ccc3O[C@H]2[C@@H](CO)O1	-	.	-	-	-	.	.	.
Cc1ccc(Cn2ncc(Cl)c(Cl)c2=O)cc1	-	-	-	-	-	-	-	-
COc1ccc(S(=O)(=O)N[C@H]2CC[C@H](CCn3cc(-c4ccccc4F)nn3)O[C@H]2CO)cc1	-	-	-	-	-	.	.	.
COCC(=O)N1C[C@H](C)[C@@H](OC)CN(C)C(=O)c2cc(NS(C)(=O)=O)ccc2OC[C@H]1C	-	.	.	.	-	.	.	.
Cc1cc(C(=O)Nc2cccc3c2O[C@H](CN(C)S(=O)(=O)c2c(C)noc2C)[C@H](C)CN([C@@H](C)CO)C3=O)n(C)n1	-	-	-	-	-	.	.	.
c1ccc(CSc2nnc(-c3ccco3)o2)cc1	-	-	-	-	-	-	.	.
COc1ccccc1C#Cc1ccc([C@H]2[C@H](C#N)N(C(=O)C3CCCC3)[C@H]2CO)cc1	-	-	65	-	-	.	-	-
OC(c1cc(C(F)(F)F)nc2c(C(F)(F)F)cccc12)C1CCCCN1 (stereo unspecified)	.	-	-	-	.	-	-	-
COCCSc1ccccc1C(=O)Nc1cc(C)on1	-	-	?	-	-	-	-	-
N#Cc1cc(Oc2cccc3cccnc23)c(-n2nnc3ccccc32)cc1C#N	-	-	-	-	-	-	-	-
COc1ccc(C(=O)Nc2cccc(NC(=O)c3ccc(OC)c(OC)c3)n2)cc1OC	-	-	61	-	-	-	-	44
C[C@H]1CN([C@@H](C)CO)C(=O)Cc2cc(NC(=O)CCC(F)(F)F)ccc2O[C@H]1CN(C)S(=O)(=O)c1ccccc1	-	-	-	-	-	.	.	.
CCN(CC(=O)NCc1ccc(Cl)cc1)C(=O)CSCC(=O)Nc1ccc(C)cc1	-	-	-	-	-	-	-	-
